Assay results reported in PubChem BioAssay AID1852 (Sanford-Burnham Center for Chemical Genomics, 2009).
Out of some 2,500 compounds screened, about 1,100 (44%) were called active. So high a share suggests a set chosen from earlier hits. Some of the results follow. Values without a mark were called inactive.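 The calls were made as follows: active = inhibition above 50% at 4 µM in the single-point screen; inactive = inhibition of 50% or less.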

Experiment: TNF-a-driven NF-kB reporter inhibitors, primary screen, selectivity assay for NOD1/NOD2 signaling inhibitor project, cell-based, HEK293T NF-kB-Luc, luminescence (AID 1852)
Details: TNF-a induced, 14 h, at 4 µM, hits give high values

Row | SMILES | inhibition
1 | O=[N+]([O-])c1ccc(Oc2cccc(F)c2)c2ccncc12 | 42.3%
2 | Cc1cc(Br)ccc1SCC(=O)OC/C(O)=C(\C#N)c1nc2ccccc2[nH]1 | 106% (active)
3 | COc1cc(/C=C2\C(=N)N3N=C(S(C)(=O)=O)SC3=NC2=O)ccc1OCCOc1ccccc1C | -26.4%
4 | COc1cc(C)c(Br)cc1S(=O)(=O)NCc1ccncc1 | 30.4%
5 | O=C(NC(Nc1nc2ccc([N+](=O)[O-])cc2s1)(C(F)(F)F)C(F)(F)F)c1ccccc1Cl | 85% (active)
6 | CC1=C(/C=C/C(C)=N\NC(=O)c2ccncc2)C(C)(C)CCC1 | 3.5%
7 | Clc1ccccc1/C=C/c1nc(-c2ccccn2)no1 | -22.3%
8 | C=CCN1C(=O)/C(=C/c2ccc(OC(C)=O)c(OCC)c2[N+](=O)[O-])SC1=S | 56.7% (active)
9 | CCn1c(/C=C/c2cc(Br)ccc2O)nc2ccccc2c1=O | -6.3%
10 | O=C(Nc1ccc(F)cc1)c1ccc(CN2CCc3ccccc3C2)cc1 | 87.4% (active)
11 | O=C(COC(=O)c1ccccc1C(=O)c1ccc(Cl)c([N+](=O)[O-])c1)NC1CCCCCC1 | 27.6%
12 | COc1ccc(C)cc1NC(=O)C1CCN(S(=O)(=O)c2cccc3nonc23)CC1 | 94.5% (active)
13 | Cc1cccc(N2CCN(C(=O)CCCCCn3c(=S)[nH]c4ccc(N5CCOCC5)cc4c3=O)CC2)c1C | -10.2%
14 | O=C(Nc1ccncc1)c1c(F)cccc1F | 59.3% (active)
15 | CC(NC(=O)OC(C)(C)C)C(=O)Oc1cc2oc(=O)cc(-c3ccccc3)c2cc1Cl (stereo not given) | 84.3% (active)
16 | CC(C)(C)c1ccc(C(=O)Nc2sc3c(c2C(=O)O)CCC3)cc1 | -51.1%
17 | CC(C)c1ccc(S(=O)(=O)/N=C2/C=C(Sc3ncn[nH]3)C(=O)c3ccccc32)cc1 | 84.1% (active)
18 | Brc1cccc(CSc2nnc(-c3ccncc3)o2)c1 | 44.3%
19 | COc1ccccc1OCc1nnc(SCC(N)=O)n1-c1ccccc1 | 0.9%
20 | Cc1nc(N2CCN(c3ccccn3)CC2)c2c(C)c(C(=O)Nc3ccccc3F)sc2n1 | 4.6%
21 | Cc1ccc(C)c(N2CCN(C(=O)CCS(=O)(=O)c3ccc4c(c3)NC(=O)C(C)S4)CC2)c1 (stereo not given) | 74.4% (active)
22 | Cn1ncc2c(N3CCN(c4ccc(Cl)c(Cl)c4)CC3)ncnc21 | 104% (active)
23 | COc1ccc(-n2c(Cc3cccn3C)nnc2SCC(=O)Nc2cccc(Cl)c2)cc1 | 14.7%
24 | Cc1ccccc1Cn1c(C)nc2ccccc21 | 32%

Row | SMILES | inhibition
25 | CN1C(=O)/C(=C/c2ccccc2Cl)Sc2ccc(C(=O)N3CCCC3)cc21 | 89% (active)
26 | CCOC(=O)c1sc2ccccc2c1OC(=O)c1ccc(C)cc1 | 17.4%
27 | O=S(=O)(Nc1nc2ccccc2nc1Nc1ccc2c(c1)OCO2)c1ccc(F)cc1 | 18%
28 | CCOC(=O)c1ccc(NC(=O)Cn2ncc(Cl)c(Cl)c2=O)cc1 | 60.3% (active)
29 | O=C(Nc1ccccn1)c1ccc(-c2ccccc2)cc1 | -197%
30 | C/C(=N\NC(=O)c1cc(Br)ccc1O)c1ccccn1 | 25.1%
31 | COc1ccc(NS(=O)(=O)c2cccc(NC(=O)c3ccc(S(=O)(=O)N4CCCCCC4)cc3)c2)cc1 | 90.7% (active)
32 | CC(C)(C)c1cc(NC(=O)CCl)n(-c2ccccc2)n1 | 52.2% (active)
33 | Cc1[nH]n(-c2nc(-c3ccc(Cl)cc3)cs2)c(=O)c1N=Nc1ccc(O)cc1 | 48.4%
34 | CCCCCCc1cc2cc(S(=O)(=O)c3ccc(Cl)cc3)c(=O)oc2cc1O | 65.1% (active)
35 | CCCCCc1ccc(OCCCC[n+]2ccc(C)cc2)c(CCCCC)c1 | 6.6%
36 | COc1ccc(S(=O)(=O)/N=C2\C=C(Nc3ccc(O)cc3)C(=O)c3ccccc32)cc1 | 101% (active)
37 | CC(/C=C/c1ccccc1)=N/NC(=O)c1cc([N+](=O)[O-])cc([N+](=O)[O-])c1 | 102% (active)
38 | COc1ccc2cc3c(N)nn(C(=O)c4cccc([N+](=O)[O-])c4)c3nc2c1 | 65.4% (active)
39 | COc1ccc(CN(CCC(c2ccccc2)c2ccc(OC(C)C)cc2)C(=O)CCl)cc1OC (stereo not given) | -5.8%
40 | Brc1ccc2ncnc(NCc3ccco3)c2c1 | 60.4% (active)
41 | Cc1ccc(S(=O)(=O)Nc2cc(C)c(O)cc2C)cc1 | 29.5%
42 | Nc1nn2c(-c3ccccc3)cc(=O)[nH]c2c1N=Nc1ccc(O)cc1 | -17.5%
43 | O=C1OCCC1Sc1nnc(-c2ccc(Cl)cc2Cl)o1 (stereo not given) | 35.1%
44 | COc1ccc(OC)c(/C=C/c2ccc3cccc(O)c3n2)c1 | 105% (active)
45 | O=C(CSc1n[nH]c(-c2ccccn2)n1)Nc1ccc(Cl)cc1 | 80.1% (active)
46 | O=c1cc(CSc2nnc(-c3cccs3)n2Cc2ccccc2)nc2sc3ccccc3n12 | 88.7% (active)
47 | O=C(Nc1cc(S(=O)(=O)Nc2ccccc2Cl)ccc1O)c1cc2c(s1)CCCC2 | 36.1%
48 | CCc1cc(C(=O)N/N=C/c2ccc(O)cc2O)c2ccccc2n1 | 50.7% (active)

Row | SMILES | inhibition
49 | COc1ccc(-c2nc(CN3CCN(c4ncnc5ccccc45)CC3)c(C)o2)c(OC)c1 | 23.9%
50 | Cc1cc(N2CCOCC2)c2c(N)c(Br)cc(C)c2n1 | 80.6% (active)
51 | O=c1c(Br)c(Br)cnn1-c1ccccc1 | 90.8% (active)
52 | CCSc1nc2c(c(=O)[nH]c(=O)n2C)n1C/C=C(/C)Cl | 11.6%
53 | Cc1c(C(C)NC(=O)c2cc(COc3cccc4cnccc34)on2)cnn1C (stereo not given) | 53.8% (active)
54 | CC(C)CC(=O)/C=C/n1c(=S)oc2ccccc21 | 76.6% (active)
55 | COc1ccc2cc3c(N)nn(C(=O)C4CCC(C(C)(C)C)CC4)c3nc2c1 (stereo not given) | 104% (active)
56 | O=C(O)CCCN1C(=O)/C(=C\C(Cl)=C\c2ccccc2)SC1=S | 77.9% (active)
57 | O=C(Nc1ccc(-c2cn3ccsc3n2)cc1)c1ccc(F)c(S(=O)(=O)N2CCOCC2)c1 | 30.4%
58 | COc1ccc(C(=O)NC(=C(Cl)Cl)S(=O)(=O)c2ccc(C)cc2)cc1 | -46.2%
59 | Cc1cccc(CS(=O)(=O)c2ncc(Cl)c(C(=O)Nc3ccc(F)cc3)n2)c1 | 43%
60 | COc1cc(C)ccc1OCCCOc1ccccc1Cl | 90.6% (active)
61 | COc1cc(CNc2ccc3[nH]c(=O)[nH]c3c2)ccc1OCc1ccccc1C | 37.1%
62 | CC(=O)c1ccc(Sc2nnnn2-c2ccccc2)c([N+](=O)[O-])c1 | 61.3% (active)
63 | O=C(N/N=C/c1ccccn1)c1ccc(Cl)cc1 | -21.2%
64 | CCCCc1cc(=O)oc2cc(OCC(=O)Nc3cccnc3)c(Cl)cc12 | 85.3% (active)
65 | CCn1nc([N+](=O)[O-])c(C(C#N)c2nc3cc(C(F)(F)F)ccc3s2)c(Cl)c1=O (stereo not given) | 34.1%
66 | COc1cccc(-c2nc(CS(=O)(=O)CC(=O)NCCc3ccccc3)c(C)o2)c1 | 11.1%
67 | Cc1ccc(S(=O)(=O)N2CCN(c3ncnc4sccc34)CC2)cc1 | 52.6% (active)
68 | O=Cc1[nH]c2ccccc2c1N(C(=O)CCl)c1ccccc1 | 31.9%
69 | COc1cccc(/C=C/C(=O)c2ccc(NS(=O)(=O)c3ccc(C)cc3)cc2)c1 | 4.1%
70 | O=C(NNC(=O)c1ccccc1OCc1ccc(F)cc1)c1ccccc1O | 51.1% (active)
71 | CCN1/C(=C/c2ccc3cc(C)cc(C)c3[n+]2CC)Sc2cc(C)ccc21 | 79.4% (active)
72 | CCS(=O)(=O)C1=NN2C(=N)/C(=C\c3ccc(OCCOc4cccc(OC)c4)c(OC)c3)C(=O)N=C2S1 | -32.8%

Row | SMILES | inhibition
73 | O=C(N/N=C/c1cc(Br)c(Br)s1)c1ccncc1 | 2.7%
74 | COc1ccc(-n2ncc(Cl)c(Cl)c2=O)cc1 | 78.2% (active)
75 | Cc1ccc(-c2nn(CCC(=O)O)cc2/C=C\C(=O)c2ccc(Br)cc2)cc1 | 94.7% (active)
76 | COc1ccc(NC(=O)c2c(Nc3ccccc3)sc(C(=O)c3ccc(F)cc3)c2N)cc1 | 10%
77 | COc1cccc2sc(Nc3nc(-c4ccccn4)cs3)nc12 | 102% (active)
78 | Cc1csc2c(N3CCN(C(=S)Nc4ccc(C(F)(F)F)cc4)CC3)ncnc12 | 78.5% (active)
79 | O=C(CCl)N1c2ccccc2OCC1c1ccccc1 (stereo not given) | 62.2% (active)
80 | NC(=S)n1[nH]c(-c2ccc([N+](=O)[O-])cc2)c(N=Nc2cccc([N+](=O)[O-])c2)c1=O | 86.6% (active)
81 | Cc1nc2c(Br)cc(Br)cc2cc1O | 8.1%
82 | O=C(Nc1nc2ccc([N+](=O)[O-])cc2s1)c1ccc(S(=O)(=O)N2CCCc3ccccc32)cc1 | 68.8% (active)
83 | O=C(O)CCn1cc(/C=C\C(=O)c2ccc(Cl)cc2)c(-c2cccc(Br)c2)n1 | 77.2% (active)
84 | COc1cc(OC)nc(-n2ncc(Br)c(Br)c2=O)n1 | 105% (active)
85 | CCc1nn2cc(C(=O)c3cc(Cl)ccc3O)cnc2c1-c1ccc(F)cc1 | -6%
86 | Cc1ccc(S(=O)(=O)NC(C(=O)N2CCOCCOCCOCC2)C(C)C)cc1 (stereo not given) | 15.4%
87 | Cc1ccc(-c2csc(NC(=O)C3=NN(c4ccccc4)C(=O)CC3)n2)cc1 | 38.6%
88 | COc1ccc(NC(=O)COC(=O)/C=C/C(=O)OCC(=O)Nc2ccc(OC)c(Cl)c2)cc1Cl | 17.7%
89 | Cc1ccc(NC(=O)CSc2nn(-c3ccccc3)c(=S)s2)cc1S(=O)(=O)N(C)C | 72.3% (active)
90 | CCc1ccn2cc(-c3ccc4c(c3)OCO4)nc2c1 | 23%
91 | O=c1c2ccccc2nc(/C=C/c2ccc([N+](=O)[O-])o2)n1CCCO | 98.8% (active)
92 | Cc1cc(OCC(=O)Nc2ccncc2)cc(C)c1Cl | 41%
93 | Cc1ccc(-c2csc(N3CCC(NS(=O)(=O)c4ccc5c(c4)OCCO5)CC3)n2)cc1 | 48.7%
94 | COc1ccc(-c2csc3nc(-c4ccccc4OC)oc(=O)c23)cc1 | 12.5%
95 | COC(=O)c1scc(C#N)c1N/N=C(\C#N)S(=O)(=O)c1ccc(Cl)cc1 | -8.6%
